Experimental data reported in PubChem BioAssay (NCATS).
Values without a mark were called inactive. Inconclusive results are not listed. Activity calls are given as the source filed them. Calls come from the whole dose curve; as a rule, active = well fitted curve in the direction sought with a large enough effect; inconclusive = small, poorly fitted or top-dose-only effect, or another doubt; inactive = no such curve, though single readings can be large; an effect the other way counts as inactive or inconclusive.

Experiment: qHTS assay for measurement of the activity of small molecule inhibitors on Zika virus induced Caspase-3 activity in human astrocytoma cells (AID 1224859);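 note: plate controls were ZIKV-infected untreated cells for no effect and uninfected cells for full effect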
Details: SNB-19 ZIKV-induced caspase-3/7, luminescence, 6 h; series mostly up to 45.7 µM; activity change, negative = inhibition: at the top concentration
Summary of the method: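 In SNB-19 cells plated at 250 cells/well and grown 16-20 h, compounds were applied 1 h before ZIKV (2 FFU/cell). Six hours later caspase-3/7 luminescence was recorded.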

Row | Compound | activity change, negative = inhibition
1 | CCNC(=O)[C@H]1O[C@@H](n2cnc3c(N)ncnc32)[C@H](O)[C@@H]1O | -7.89%
2 | C=CCN1CC[C@]23c4c5ccc(O)c4O[C@@H]2/C(=N/N=C2\CC[C@@]4(O)C6Cc7ccc(O)c8c7[C@@]4(CCN6CC=C)[C@@H]2O8)CC[C@@]3(O)C1C5 | 0.287%
3 | COc1ccc(CNC(=O)/C=C/c2ccc3[nH]cc(CCN(C)C)c3c2)cc1 | -6.59%
4 | CCCSP(=O)(OCC)SCCC | -5.55% [at 92.8 µM]
5 | NC(Cc1ccc(N(CCCl)CCCl)cc1)C(=O)O (centres undefined) | -4.42%
6 | C=CCN(C1=NCCN1)c1c(Cl)cccc1Cl | 8.95%
7 | NNC(N)=O | 14.4%
8 | Cc1o[nH]c(=O)c1CC(N)C(=O)O (centres undefined) | -6.44%
9 | COc1ccc2c(c1)/C(=C/c1cnc[nH]1)C(=O)N2 | -2.31%
10 | COc1ccc2c(c1)[C@@]13CCCC[C@H]1[C@@H](C2)NCC3 | -7.96%
11 | O=C1C=CC(=O)C=C1 | 3.41%
12 | CC(C)NP(=O)(NC(C)C)OP(=O)(NC(C)C)NC(C)C | -9.75%
13 | CC(C)(O)[C@@H]1C2OC(=O)[C@@H]1[C@]1(O)C[C@H]3O[C@]34C(=O)O[C@H]2[C@]14C (tested in a mixture with another compound) | -0.836%
14 | CC(C)(C)c1o[nH]c(=O)c1CC(N)C(=O)O (centres undefined) | -10.3%
15 | CO[C@H]1CC=C2CCN3CCC4=C(CC(=O)OC4)[C@]23C1 | -14.9%
16 | C/C(O)=C(\C#N)C(=O)Nc1cc(Br)ccc1Br | 7.8%
17 | CCCCCCCCCCCCCC(=O)O[C@@H]1[C@@H](C)[C@@]2(O)[C@@H](C=C(CO)C[C@@]3(O)C(=O)C(C)=C[C@@H]23)C2C(C)(C)[C@@]21OC(C)=O (some centres undefined) | 8.87%

Experiment: qHTS assay to identify small molecule inhibitors of chordoma cells - UCH-1 (AID 1259355); note: nearly all actives have a fitted effect of over 55% in size; note: potency is the fitted concentration of half-maximal effect; for activity, negative = inhibition: % is set by controls: 0 for no effect and ±100 for the full control effect
Details: UCH-1 chordoma viability, CellTiter-Glo, 48 h, combination; series mostly up to 46.1 µM; activity, negative = inhibition: at the top concentration
Summary of the method: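 Luminescent ATP read-out (CellTiter-Glo, 30min at room temperature) measured viability of UCH-1 cells exposed for 48hr to test drugs at 15 concentrations, co-dosed with a five-agent combination of auranofin, camptothecin, doxorubicin, rubitecan and topotecan.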

Row | Compound | activity, negative = inhibition | Potency
18 | CC(C)[C@@]1(NC(=O)[C@@H]2C[C@@H]3c4cccc5[nH]cc(c45)C[C@H]3N(C)C2)O[C@@]2(O)[C@@H]3CCCN3C(=O)[C@H](Cc3ccccc3)N2C1=O | -25% | 
19 | C[CH2][Hg][S]c1ccccc1C(=O)O |  | 3.16 µM (active)
20 | C=CCN(C1=NCCN1)c1c(Cl)cccc1Cl | 6.89% | 
21 | CCCCCl | 23.2% [at 46.1 µM, with auranofin plus four topoisomerase inhibitors] | 

Experiment: qHTS assay to identify small molecule inhibitors of chordoma cells - UCH-2 (AID 1259356); note: potency is the fitted concentration of half-maximal effect; for activity change, negative = inhibition: % is set by controls: 0 for no effect and ±100 for the full control effect
Details: UCH-2 chordoma viability, CellTiter-Glo ATP luminescence, 48 h; series mostly up to 46.1 µM; activity change, negative = inhibition: at the top concentration

Row | Compound | activity change, negative = inhibition | Potency
22 | CC(C)[C@@]1(NC(=O)[C@@H]2C[C@@H]3c4cccc5[nH]cc(c45)C[C@H]3N(C)C2)O[C@@]2(O)[C@@H]3CCCN3C(=O)[C@H](Cc3ccccc3)N2C1=O | -23.5% | 
23 | C[CH2][Hg][S]c1ccccc1C(=O)O |  | 3.66 µM (active)
24 | C=CCN(C1=NCCN1)c1c(Cl)cccc1Cl | 0.89% | 
